This is one part of a sample in which hits are shown more often than they occur.
Tb PYK inh = inhibitors of Trypanosoma brucei pyruvate kinase; TbPYK enzyme, Kinase-Glo Plus ATP luminescence, 45 min; Potency, µM (titrated, usually from 76.8 µM), most hits filed as inhibitors; hit rate 0.12% among 410,000; AID 624173; further: nearly all actives have a fitted effect of over 50% in size
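Luminescent Kinase-Glo Plus end-point after 45 min room-temperature reaction of T. brucei pyruvate kinase started with 130 uM ADP (final). Buffer TEA 50 mM pH 7.2 with KCl, MgCl2, BSA, Tween-20; titration-based qHTS with fitted concentration-effect curves.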
Giardia FBPA inh = inhibitors of Giardia lamblia fructose-1,6-bisphosphate aldolase; A8B2U2; purified Giardia FBPA; Potency, µM (titrated, usually from 59.6 µM), hits mostly inhibitors; hit rate 0.71% among 290,000; further: nearly all actives have a fitted effect of over 55% in size
Target sequence (A8B2U2 whole entry, looked up): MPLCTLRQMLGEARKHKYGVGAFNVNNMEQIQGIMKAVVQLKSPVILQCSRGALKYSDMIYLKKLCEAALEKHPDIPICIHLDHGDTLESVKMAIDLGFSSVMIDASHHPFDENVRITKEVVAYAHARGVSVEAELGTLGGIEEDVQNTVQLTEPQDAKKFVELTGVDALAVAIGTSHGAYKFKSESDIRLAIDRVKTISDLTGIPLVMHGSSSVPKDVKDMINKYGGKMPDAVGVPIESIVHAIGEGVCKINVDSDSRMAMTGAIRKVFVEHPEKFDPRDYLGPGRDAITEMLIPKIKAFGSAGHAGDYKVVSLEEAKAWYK
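40 nM FBPA preincubated 10 min at RT with compound (up to 57.5 uM final), then substrate plus GAPDH/TPI/NAD/arsenate coupling and diaphorase/resazurin added. Fluorescence read after 20 min at RT, 525/598 nm.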
Shiga toxin inh = inhibitors of Shiga toxin in Vero cells; AID 2315; Vero cells, Shiga toxin protein synthesis inhibition reporter; hit rate 9.2% among 290,000; inhibition, % at 38.7 µM; in the data active means inhibition mostly above about 28%, no sharp cut-off; inactive means mostly below about 43%
LmPK inhibitor = LmPK (Leishmania mexicana) enzyme inhibition. Q27686. purified LmPK, Kinase-Glo ATP luminescence, 1 h. Potency, µM (top dose mostly 57.5 µM), most hits filed as inhibitors. hit rate 0.37% among 290,000. AID 1721
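Purified LmPK (0.1 nM) with 0.5 mM PEP and 0.1 mM ADP in imidazole buffer pH 7.2 with MgCl2/KCl, 1 h at room temperature. ATP formed was read by luciferase luminescence and normalized to no-enzyme and uninhibited controls.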
Sm TGR inh = S. mansoni TGR enzyme inhibition. purified TGR, DTNB reduction, TNB absorbance 405 nm. Potency, µM (series often up to 114 µM), actives largely listed as inhibitors. hit rate 3% among 360,000. AID 485364; further: nearly all actives have a fitted effect of over 60% in size
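First, TGR (20 nM dispensed) and NADPH were mixed with compound. Second, a 15 min room-temperature incubation followed. Third, further NADPH and then DTNB were added to start the reaction. Finally, TNB absorbance was monitored kinetically.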
Cycloheximide cs = counter-screen for Shiga toxin inhibitors: cycloheximide protein synthesis inhibition | cell reporter, cycloheximide protein synthesis inhibition counterscreen | max response, % | hit rate 12% among 300,000; in the data active means max response mostly above about 13%, no sharp cut-off; inactive means mostly below about 14%; further: read at 38.3 µM for the half of the compounds with a filed dose
Each line names hits and unclear results; the compound was inactive in the other large screens. Unless noted, the call rests on the fitted dose curve; in most records, active means well fitted curve in the direction sought with a large enough effect; inconclusive means small, poorly fitted or top-dose-only effect, or another doubt; inactive means no such curve, though single readings can be large; an effect the other way counts as inactive or inconclusive.

CC(=O)OC[C@@H]1O[C@H](C/C=N\O[C@@H](C)CN2CCCc3nc(C)c(C)cc32)C=C[C@@H]1OC(C)=O	none (no result: Tb PYK inh, Shiga toxin inh, LmPK inhibitor, Sm TGR inh, Cycloheximide cs)
CNC(=O)COc1coc(CN2CCN(c3cccc(Cl)c3)CC2)cc1=O	none
O=c1c2ccccc2nc(SCc2ccccc2)n1Cc1ccco1	Sm TGR inh 28µM, Cycloheximide cs 36
COc1ccc2c(C)c(CCC(=O)NCc3ccccc3OC)c(=O)oc2c1	none (no result: Giardia FBPA inh, Shiga toxin inh, LmPK inhibitor, Cycloheximide cs)
CN(/N=C/c1cc([N+](=O)[O-])ccc1O)c1ccccc1	Cycloheximide cs 22
c1coc(-c2nc(-c3ccco3)c(-c3ccco3)nc2-c2ccco2)c1	Giardia FBPA inh inconclusive, Sm TGR inh 0.71µM
CS(=O)(=O)Cc1cccc(C(=O)NC2CCSc3ccccc32)c1 (stereo not drawn)	none
COc1ccc(C(C)=O)cc1COC(=O)c1cc2ccccc2cc1O	none
COc1ccc2c(Sc3ccccc3)c(C(=O)NCCc3ccc(Cl)cc3)[nH]c2c1	none (no result: Giardia FBPA inh, Shiga toxin inh, LmPK inhibitor, Cycloheximide cs)
COc1ccc(C(=O)NCC(=O)N=Nc2c(O)n(Cc3ccccc3)c3ccccc23)cc1OC	none
O=C(NCc1cccs1)c1ccc(CS(=O)Cc2ccc(Cl)cc2)o1 (stereo not drawn)	none (no result: Giardia FBPA inh, Shiga toxin inh, LmPK inhibitor, Sm TGR inh, Cycloheximide cs)
CCn1cc(S(=O)(=O)Nc2cc(F)ccc2C)cn1	none (no result: Sm TGR inh)
Clc1ccccc1N1CCN(Cc2ccco2)CC1	none
C/C(=N/NC(=O)Cc1cccc2ccccc12)c1cccs1	none
Cc1nc(N2CCCC2)c2c(C(=O)N3CCN(c4cccc(C)c4C)CC3)c(C)oc2n1	none (no result: Giardia FBPA inh, Shiga toxin inh, LmPK inhibitor, Cycloheximide cs)
O=C(CCN1CCCC1=O)NC1CCCc2c1cnn2-c1ccccc1F (stereo not drawn)	none
Cc1ccc(CCNC(=O)CCCn2c(=O)c3ccccc3n(CC(=O)Nc3cc(Cl)ccc3C)c2=O)cc1	none (no result: Giardia FBPA inh, Shiga toxin inh, LmPK inhibitor, Cycloheximide cs)
Cc1ccccc1NC(=O)CSc1nccn1Cc1ccco1	none (no result: Giardia FBPA inh, Shiga toxin inh, LmPK inhibitor, Sm TGR inh, Cycloheximide cs)
O=C(CCCc1ccccc1)Nc1ccc2c(c1)OCCO2	Shiga toxin inh 66, Cycloheximide cs 36 (no result: Sm TGR inh)
Cc1ccc(NC(=O)c2cc(S(=O)(=O)N3CCOCC3)c(Cl)cc2Cl)cc1	none (no result: Giardia FBPA inh, Shiga toxin inh, LmPK inhibitor, Cycloheximide cs)
Cc1nc(-c2ccccc2)sc1C(=O)Nc1ccccc1F	Cycloheximide cs 46
O=C(NCc1ccco1)c1cccs1	Sm TGR inh 35µM
CC(C)OC(=O)Cn1c(-c2ccccc2)c(-c2ccccc2)nnc1=O	none
CCN(CC)c1ccc(-n2nc3cc(C)c(NC(=O)c4ccccc4C)cc3n2)c(C)c1	none (no result: Giardia FBPA inh, LmPK inhibitor)
Cc1cc(Sc2ncnc(N)c2[N+](=O)[O-])ncn1	Giardia FBPA inh inconclusive, Sm TGR inh 0.89µM
O=C(NCc1ccc(Cl)cc1)C(=O)NCC(c1ccc2c(c1)OCO2)N1CCOCC1 (stereo not drawn)	none (no result: Giardia FBPA inh, Shiga toxin inh, LmPK inhibitor, Cycloheximide cs)
O=C(Nc1cccc2ccccc12)N1CC=C(c2ccccc2)CC1	none
CCOC(=O)c1c(-c2ccccc2)cn2c(C)cc(C)nc12	Shiga toxin inh 71, Cycloheximide cs 35
Nc1cccc2c(=O)[nH]ccc12	Giardia FBPA inh inconclusive (no result: Tb PYK inh, LmPK inhibitor, Sm TGR inh)
N/C(=N\OC(=O)c1ccc(Cl)cc1)c1cccnc1	Shiga toxin inh 175, LmPK inhibitor inconclusive, Cycloheximide cs 42
CC(=O)c1ccc(N2CCN(C(=O)c3cccc(Oc4ccccc4)c3)CC2)cc1	Cycloheximide cs 35
CCN1C=CC(=C2C(=O)c3ccccc3C2=O)C=C1	Tb PYK inh inconclusive, LmPK inhibitor 13µM
Cc1ccc(C(=O)N/C(=C/c2ccco2)C(=O)NCc2ccco2)cc1	Sm TGR inh 39.8µM
COc1ccc(N(CC(=O)N/N=C/c2ccco2)S(=O)(=O)c2ccccc2)cc1	Sm TGR inh 28.2µM
CC1(C)CC(=O)C(C=Nc2ccccc2)=C(O)C1	Cycloheximide cs 26
COc1ccc(C2Nc3ccccc3C(=O)N2Cc2ccccc2)cc1OC (stereo not drawn)	none (no result: Giardia FBPA inh, Shiga toxin inh, LmPK inhibitor, Sm TGR inh, Cycloheximide cs)
COc1ccc(Cl)cc1NC(=O)N1CCC(CN2CCc3ccccc3C2)CC1	none (no result: Giardia FBPA inh, Shiga toxin inh, LmPK inhibitor, Cycloheximide cs)
Cc1[nH]c2ccc(C(=O)Nc3ccncc3)cc2c1C	Shiga toxin inh 49.8, Cycloheximide cs 22.6
COc1ccccc1CN(C)CC(=O)Nc1ccc(Cl)cc1C(F)(F)F	Giardia FBPA inh inconclusive, Cycloheximide cs 15
CCC(=O)Nc1ccc(Br)c(Cl)c1	none
CN(C)c1ccc(NC(=O)CSC2=Nc3ccccc3C3=NC(CC(=O)NCc4ccc5c(c4)OCO5)C(=O)N23)cc1 (stereo not drawn)	none (no result: Giardia FBPA inh, Shiga toxin inh, LmPK inhibitor, Cycloheximide cs)
CCOc1cc(/C=N/O)ccc1OCC(=O)Nc1cccc(C)c1	Shiga toxin inh 41, Cycloheximide cs 31
O=C(CSc1ccccc1)NC1=NCCS1	Cycloheximide cs 22
Cc1ccccc1C(=O)Nc1scc(-c2ccc(Br)cc2)c1C(=O)O	none (no result: Giardia FBPA inh, Shiga toxin inh, LmPK inhibitor, Sm TGR inh, Cycloheximide cs)
Cc1cccc(NC(=O)CSc2nccn2Cc2ccco2)c1C	Cycloheximide cs 18
Nn1c(COc2ccccc2)nc2ccccc2c1=O	Shiga toxin inh 57, Cycloheximide cs 48
Cc1ccc2nc3sc(C(=O)Nc4c(C)[nH]c(=O)[nH]c4=O)c(N)c3cc2c1	Cycloheximide cs 31
CN(C)c1ccc(/C=N/NC(=O)COc2ccccc2)cc1	Shiga toxin inh 44, Cycloheximide cs 38
CC(C)(C)C(=O)Nc1c2c(nn1-c1ccccc1)CSC2	Sm TGR inh inconclusive
